# Most compounds without a hit are left out; they make up all but 1.1% or so of the library.
# MOR-DOR ag-1: agonists of human mu-delta opioid receptor heterodimerization. activation, % at 9.3 µM. P35372+P41143. AID 504326. cells, OPRM1-OPRD1 heterodimerization, luminescence. hit rate 0.3% among 340,000;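 note: 0% = vehicle-treated cells and 100% = reference agonist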
# OPRM1-OPRD1 inv: inverse agonist of human OPRM1-OPRD1 heterodimerization | P35372+P41143 | hit rate 0.21% among 340,000 | AID 504357 | inhibition, % at 9.3 µM | cell-based MOR-DOR heterodimer luminescence, inverse agonism; in the data active = inhibition above about 22%, passing the limit was not always enough;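 note: 0% = cells with DMSO and 100% = wells without cells with DMSO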
# HTR5A inv ag: HTR5A inverse agonism, opioid heterodimer counter-screen; hit rate 0.083% among 340,000; HTR5A cell line, luminescence; inhibition, % at 9.3 µM; in the data active = inhibition mostly above about 23%, no sharp cut-off; inactive = mostly below about 18%;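 note: 0% = cells with DMSO and 100% = no-cell wells with DMSO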
# Target sequence (P47898 whole entry, looked up): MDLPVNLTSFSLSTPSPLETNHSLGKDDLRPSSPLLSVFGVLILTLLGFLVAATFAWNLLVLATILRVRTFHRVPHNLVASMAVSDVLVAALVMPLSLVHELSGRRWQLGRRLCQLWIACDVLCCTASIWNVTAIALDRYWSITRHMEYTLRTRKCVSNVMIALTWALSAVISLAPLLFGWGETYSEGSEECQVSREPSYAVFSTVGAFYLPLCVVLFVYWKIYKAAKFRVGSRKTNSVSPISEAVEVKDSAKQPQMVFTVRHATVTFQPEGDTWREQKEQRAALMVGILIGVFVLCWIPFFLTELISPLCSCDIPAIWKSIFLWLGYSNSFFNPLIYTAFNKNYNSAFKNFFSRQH
# HTR5A ag: counter-screen for OPRM1-OPRD1 agonists: human HTR5A agonism. P47898. HTR5A agonist assay, luminescence, cell-based. activation, % at 9.3 µM. hit rate 0.61% among 340,000. AID 504692; in the data active = activation mostly above about 9.5%, no sharp cut-off; inactive = mostly below about 7.6%;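 note: 0% = cells with vehicle only and 100% = reference agonist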
# MOR-DOR ag-2: opioid heterodimer agonism, HTR5A counter-screen; U2OS counter-screen cells, complementation luminescence, 3 h; hit rate 13% among 800; activation, % at 9.3 µM; shares compounds with HTR5A ag
# HTR5A ag conf: HTR5A (human) agonism, confirmation; shares compounds with HTR5A ag; HTR5A agonist cell assay, luminescence; activation, % at 9.3 µM; hit rate 17% among 800; AID 504915; in the data active = activation above about 17%;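 note: 0% = cells with vehicle only and 100% = full reference agonist response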
# * = called active by the depositor; x = not tested or not shown; ! = not active in a repeat. Cut-off read from the data, not from the text of the source, unless noted: active = activation above about 18%; inactive = the rest.
SMILES,MOR-DOR ag-1,OPRM1-OPRD1 inv,HTR5A inv ag,HTR5A ag,MOR-DOR ag-2,HTR5A ag conf
COc1ccc(NC(=O)c2cccs2)cn1,-2.2,10.8,-10.2,3.9,x,x
O=C(COc1ccc(C(=S)N2CCC(Cc3ccccc3)CC2)cc1)N1CCOCC1,-0.9,4.4,-43.4,15.2*,5.4,3.4
COc1cccc(N2CCN(Cc3ccco3)CC2)c1,-1.4,7.2,-42.5,15.3*,0.9,-5.9
Cc1nn(-c2ccccc2)c(Cl)c1C(=O)NCCN(C)C,0.8,-4.1,-6.2,15.4*,-0.2,1.0
COCCCNc1nc(N)c([N+](=O)[O-])c(NCC2CCCO2)n1 (stereo not drawn),-3.4,16.9,3.6,15.5*,0.6,2.4
CN1CCC(=O)N([C@H](CN=[N+]=[N-])Cc2ccccc2)CC1,-1.4,7.9,-14.1,5.2,x,x
COc1ccc([C@@H]2C[C@@H](c3ccccc3)Oc3cc(C)cc(C)c32)cc1,-0.2,1.1,-68.2,25.3*,3.2,1.8
N#C/C(=C(\O)Cc1ccccc1)c1nc2ccccc2[nH]1,-2.5,10.5,-7.1,0.4,x,x
CCn1nc(C)c(/C=N/NC(=O)c2nc3nc(C)cc(C)n3n2)c1C,0.2,-1.2,-13.5,15.8*,2.2,6.1
COc1ccc2[nH]cc(CCNC(=O)C3CCCCC3)c2c1,-1.4,7.2,-145.5,52.5*,-2.1,-6.6
Cc1nn(C(C)C(=O)c2cccc(Cl)c2)c(C)c1[N+](=O)[O-] (stereo not drawn),-1.3,6.6,13.5,0.2,x,x
O=S(=O)(NCc1ccc2c(c1)OCO2)c1ccc(F)c(F)c1,-1.1,5.6,-19.1,14.9*,1.1,2.1
O=S(=O)(CCNCc1ccccc1)NC1CCCCC1,0.2,-0.8,3.5,-0.9,x,x
COc1ccccc1CN(C)C(=O)CN1CCN(C(=O)c2cccs2)CC1,-4.2,16.2,9.7,15.3*,0.7,32.0*
Cc1ccc(OCC(=O)N2CCN(S(=O)(=O)c3ccccc3)CC2)c([N+](=O)[O-])n1,0.9,-5.0,8.7,0.6,x,x
COc1ccc(CC(=O)Nc2ccc(-c3noc(-c4ccccc4OC)n3)cc2)cc1,3.5,-18.4,-58.2,22.9*,221.0*,-5.9
COc1ccc(/C=N/NC(=O)c2cccc(NC(=O)c3ccc(Cl)cc3)c2)c(OC)c1,0.5,-2.3,-2.7,3.8,x,x
Cc1cc(SCC(=O)N(C)C2CCCCC2)nc2ccccc12,6.7,-27.7,-18.3,6.6,x,x
O=C(NNc1ncc(C(F)(F)F)cc1Cl)c1ccc(Cl)c(Cl)c1,-3.0,15.2,-3.5,2.4,x,x
O=C(c1ccco1)N1CCC(c2nc3c(nnn3Cc3c(Cl)cccc3Cl)c(=O)[nH]2)CC1,0.4,-3.0,-29.9,1.3,x,x
C=CCNC(=O)c1onc(CSc2ccc(F)cc2)c1C(=O)NCC=C,1.0,-5.6,-64.5,22.0*,1.4,-1.4
COC(=O)C(Cc1ccccc1)NC(=O)COc1ccc(C(C)(C)C)cc1 (stereo not drawn),9.1,-53.6,6.2,1.6,x,x
CCN1CCN(Cc2nc3ccc([N+](=O)[O-])cc3c(=O)n2-c2ccc(OC)cc2OC)CC1,-0.3,1.8,-11.2,3.1,x,x
Cc1ccc(S(=O)(=O)N2CCOC23CCN(C(=O)C(=O)NCc2ccccc2)CC3)cc1,-0.8,4.5,0.1,0.1,x,x
O=S(=O)(CCN1CCOCC1)c1ccccc1,-5.0,22.4,13.3,-3.5,x,x
COc1ccc(C(=O)NCC(=O)N2CCCC(C)C2)cc1OC (stereo not drawn),-1.4,6.9,7.1,-0.6,x,x
O=C(O)c1cc(-c2ccco2)nc2ccc(Br)cc12,2.5,-12.7,-47.2,18.3*!,41.8*,3.5
Cc1cc(F)ccc1S(=O)(=O)N1CCCOC1CNC(=O)C(=O)NCCc1c[nH]c2ccccc12 (stereo not drawn),-0.8,4.5,-74.9,16.2*,42.8*,4.0
CCCCOc1ccc(C(=O)N/C(=C\c2cccc([N+](=O)[O-])c2)C(=O)OC(C)C)cc1,4.7,-21.0,7.8,16.1*,0.9,1.9

# Assay outcomes deposited in PubChem by The Scripps Research Institute Molecular Screening Center.
